Laboratory results: article PMC5540273 (PLoS ONE, 2017)
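Note: KINOMEscan kinase panel screen.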

The compounds below were run on MAPKAPK2. Conditions: concentration: 1 μM,replicates: in singlicate; n = 1.
`Cl.Cl.NC[C@H](CC1CCCCC1)NC(=O)c1cc(Br)c(-c2ccnc3[nH]ccc23)s1` [GSK1581427] was tested, and the “%Inh” value was 0%. For `Cc1n[nH]c2ccc(-c3cc(OC[C@@H](N)Cc4ccccc4)cnc3-c3ccoc3)cc12.O=C(O)C(F)(F)F.O=C(O)C(F)(F)F` [GSK507358], the “%Inh” value was 0%. For `C[C@@H]1CCN(C(=O)CC#N)C[C@@H]1N(C)c1ncnc2[nH]ccc12`, the “%Inh” value was 0%. With `O=C(NCCCN1CCOC1=O)c1cnc(NCc2cc(Cl)ccc2Cl)nc1NC1CCCC1` the “%Inh” value was 0%. With `Cc1cc(C(=O)Nc2ccc(Oc3ccc4nc(NC(=O)C5CC5)cn4n3)cc2)nn1-c1ccccc1` the “%Inh” value was 8%. In the case of `Cc1ccc(-n2nc(C(C)(C)C)cc2NC(=O)Nc2ccc(OCCN3CCOCC3)c3ccccc23)cc1` [GW839464], the “%Inh” value is reported as 0%. `Cc1cc2cn[nH]c2cc1-c1cccc2c(N)c(C(N)=O)nnc12` was tested, and the “%Inh” value was 42%. With `Cl.Cl.NC[C@H](Cc1ccc(C(F)(F)F)cc1)NC(=O)c1cc(Br)c(-c2ccnc3[nH]ccc23)s1` [GSK1487252] the “%Inh” value was 0%. For `CN(C)CC(O)COc1ccc(Nc2nccc(-c3cnn4nc(N5CCOCC5)ccc34)n2)cc1` (stereo not drawn) [GW767488], the “%Inh” value was 0%.

The compounds below were run on MAPKAPK5. Conditions: concentration: 1 μM,replicates: in singlicate; n = 1.
`Cl.Cl.Nc1nc(-c2ccc3c(N)n[nH]c3c2)cc(N2CCCC(NC(=O)c3ccccc3)C2)n1` (stereo not drawn) [GSK2286775] was tested, and the “%Inh” value was 0%. With `CC(C)Nc1cc(-c2ccc3c(N)n[nH]c3c2)nc(N)n1` [GSK2221681] the “%Inh” value was 0%. With `COc1ccc(C[C@@H](CN)NC(=O)c2cc(Br)c(-c3ccnc4[nH]ccc34)s2)cc1.Cl.Cl` [GSK1389063] the “%Inh” value was 0%. For `C[C@H]1Oc2cc(cnc2N)-c2c(nn(C)c2C#N)CN(C)C(=O)c2ccc(F)cc21`, the “%Inh” value was 0%. With `Cc1ccc2c(-c3ccncc3)c(-c3ccc(F)cc3)nn2c1.Cl` [GW461484] the “%Inh” value was 0%. With `C=CC(=O)Nc1cc2c(Nc3ccc(F)c(Cl)c3)ncnc2cc1OCCCN1CCOCC1` [GW781483] the “%Inh” value was 14%. For `CNC(=O)c1ccccc1Sc1ccc2c(/C=C/c3ccccn3)n[nH]c2c1`, the “%Inh” value was 0%. With `C[C@@H](Oc1cc(-c2cnn(C3CCNCC3)c2)cnc1N)c1c(Cl)ccc(F)c1Cl` the “%Inh” value was 8%. `CCN(CC)CCOc1ccc(Nc2ncc3cc(-c4c(Cl)cccc4Cl)c(=O)n(C)c3n2)cc1` [SB-601273] was tested, and the “%Inh” value was 0%. `CN(C)CCOc1ccc(-c2cc(-c3c[nH]nc3-c3ccccn3)ccn2)cc1` [GW835314] was tested, and the “%Inh” value was 0%. For `Cl.Oc1cc(-c2nc(-c3ccccc3)[nH]c2-c2ccncc2)ccc1Cl` [SB-386023], the “%Inh” value was 0%. With `CC(C)N1C(=O)Cc2cc(Nc3ncc(C(F)(F)F)c(NCc4cccc(S(C)(=O)=O)c4)n3)ccc21` the “%Inh” value was 25%. With `O=C(NCCNc1ccnc(NCc2ccc(F)cc2)n1)c1cc2ccccc2s1` [GSK1379944] the “%Inh” value was 0%. `CCn1c(-c2nonc2N)nc2c(C#CC(C)(C)O)nc(OCCN)cc21.Cl.Cl` [GSK902056] was tested, and the “%Inh” value was 0%. For `NC(=O)c1cc(-c2ccccc2)cc2c(C3CCNCC3)c[nH]c12` [GSK301362], the “%Inh” value was 0%. For `CCN(CC)CCCCNc1ncc2cc(-c3c(Cl)cccc3Cl)c(NC(=O)NC(C)(C)C)nc2n1`, the “%Inh” value was 8%. `Nc1nc(Nc2ccccc2)cc(-c2ccc3c(N)n[nH]c3c2)n1` [GSK2225749] was tested, and the “%Inh” value was 0%. For `Cc1occc1-c1nc(N)c(OC[C@@H](N)Cc2c[nH]c3ccccc23)cc1-c1cc2c(C)n[nH]c2cn1` [GSK1660450], the “%Inh” value was 0%. `Cl.Cl.NC[C@H](CC1CCCCC1)NC(=O)c1cc(Br)c(-c2ccnc3[nH]ccc23)s1` [GSK1581427] was tested, and the “%Inh” value was 0%. `Cc1n[nH]c2ccc(-c3cc(OC[C@@H](N)Cc4ccccc4)cnc3-c3ccoc3)cc12.O=C(O)C(F)(F)F.O=C(O)C(F)(F)F` [GSK507358] was tested, and the “%Inh” value was 0%. `C[C@@H]1CCN(C(=O)CC#N)C[C@@H]1N(C)c1ncnc2[nH]ccc12` was tested, and the “%Inh” value was 0%. `O=C(NCCCN1CCOC1=O)c1cnc(NCc2cc(Cl)ccc2Cl)nc1NC1CCCC1` was tested, and the “%Inh” value was 0%. With `Cc1cc(C(=O)Nc2ccc(Oc3ccc4nc(NC(=O)C5CC5)cn4n3)cc2)nn1-c1ccccc1` the “%Inh” value was 0%. For `Cc1ccc(-n2nc(C(C)(C)C)cc2NC(=O)Nc2ccc(OCCN3CCOCC3)c3ccccc23)cc1` [GW839464], the “%Inh” value was 0%.
